Results taken from the antibiotic and cytotoxicity screens of Wong et al. (2023).
Out of some 39,000 compounds screened, about 1,500 (3.8%) were called active. Only a selection was taken, and actives are over-represented in it overall.

These compounds were tested on HSkMC (human skeletal muscle cells) (assay: cytotoxicity call (relative viability < 0.9)). Conditions: 10 µM.
`C[C@@H]1CN([C@H](C)CO)C(=O)c2c(c3ccccc3n2C)-c2ccccc2CO[C@H]1CN(C)C(=O)Nc1cccc(Cl)c1Cl` was tested, and the cytotoxicity call was “inactive”.
In the case of `C[C@H]1CN([C@@H](C)CO)C(=O)c2cc(NC(=O)Nc3ccc(F)cc3)ccc2O[C@H]1CN(C)CC1CCCCC1`, the cytotoxicity call is reported as “inactive”.
In the case of `COCCCNc1ncnc(N)c1[N+](=O)[O-]`, the cytotoxicity call is reported as “inactive”.
For `Nc1ccccc1CO`, the cytotoxicity call was “inactive”.
For `CCc1nc2ccc(C(=O)Nc3cccc(OCC(=O)N(C)C)c3)cn2c1N(C)Cc1cc2ccccc2s1`, the cytotoxicity call was “inactive”.
`C[C@H]1CCCCO[C@H](CN(C)CC2CCCCC2)[C@@H](C)CN([C@@H](C)CO)C(=O)c2cc(NC(=O)Nc3ccc(F)cc3)ccc2O1` was tested, and the cytotoxicity call was “inactive”.
For `C[C@@H]1CCCCO[C@H](CN(C)C(=O)c2ccccc2)[C@H](C)CN([C@H](C)CO)C(=O)c2cc(NS(=O)(=O)c3ccc(Cl)cc3)ccc2O1`, the cytotoxicity call was “inactive”.
In the case of `C[C@@H]1CN([C@@H](C)CO)C(=O)c2cc(C#CCN(C)C)cnc2O[C@H]1CN(C)S(C)(=O)=O`, the cytotoxicity call is reported as “inactive”.
In the case of `C[C@@H]1CCCCO[C@H](CN(C)C(=O)Nc2cccc3ccccc23)[C@@H](C)CN([C@@H](C)CO)C(=O)c2cc(NC(=O)c3ccncc3)ccc2O1`, the cytotoxicity call is reported as “active”.
For `C[C@@H]1CN([C@@H](C)CO)C(=O)c2cccc(NS(=O)(=O)c3ccc(F)cc3)c2O[C@H]1CN(C)C(=O)Nc1cccc2ccccc12`, the cytotoxicity call was “active”.
For `C[C@H]1CN([C@@H](C)CO)C(=O)c2cccc(NC(=O)Nc3ccccc3)c2O[C@@H]1CN(C)C(=O)Nc1ccc(C(F)(F)F)cc1`, the cytotoxicity call was “inactive”.
`CC(=O)NCCCC[C@@H]1NC(=O)[C@H]2C[C@@H](C(=O)NCc3ccc(F)cc3)[C@@H](c3ccc(O)cc3)N2C1=O` was tested, and the cytotoxicity call was “inactive”.
In the case of `Cc1noc(C)c1S(=O)(=O)Nc1ccc2c(c1)C(=O)N([C@H](C)CO)C[C@H](C)[C@H](CN(C)S(C)(=O)=O)OCCCC[C@H](C)O2`, the cytotoxicity call is reported as “inactive”.
With `COc1ccc(NC(=O)Nc2cccc3c2O[C@H](CN(C)C(=O)Nc2cccc4ccccc24)[C@H](C)CN([C@H](C)CO)C3=O)cc1` the cytotoxicity call was “inactive”.
For `C[C@H]1CN([C@@H](C)CO)C(=O)c2cc(NC(=O)Nc3ccc(C(F)(F)F)cc3)ccc2O[C@@H]1CN(C)S(=O)(=O)c1ccc(Cl)cc1`, the cytotoxicity call was “inactive”.
With `CCc1nccn1CC(=O)N[C@H]1C[C@@H](C(=O)OC)N(C)C1` the cytotoxicity call was “inactive”.
For `CC(C)CC#Cc1ccc2c(c1)O[C@H](CN(C)S(=O)(=O)c1cccc(F)c1)[C@H](C)CN([C@@H](C)CO)S2(=O)=O`, the cytotoxicity call was “inactive”.
For `C[C@@H]1CN([C@H](C)CO)C(=O)CCCn2nncc2CO[C@@H]1CN(C)S(=O)(=O)c1ccc(-n2cccn2)cc1`, the cytotoxicity call was “inactive”.
`COc1ccc(S(=O)(=O)N(C)C[C@@H]2Oc3ccc(NC(=O)Nc4cccc5ccccc45)cc3C(=O)N([C@@H](C)CO)C[C@H]2C)cc1` was tested, and the cytotoxicity call was “active”.
`COc1ccc(S(=O)(=O)Nc2ccc3c(c2)CC(=O)N([C@@H](C)CO)C[C@@H](C)[C@@H](CN(C)Cc2ccc(-c4ccccc4)cc2)O3)cc1` was tested, and the cytotoxicity call was “inactive”.
In the case of `C[C@@H]1CN([C@@H](C)CO)C(=O)c2cc(NS(=O)(=O)c3cn(C)cn3)ccc2O[C@@H](C)CCCCO[C@@H]1CN(C)S(=O)(=O)c1ccccc1`, the cytotoxicity call is reported as “inactive”.
With `O=C(CCCCCCC(=O)N/N=C/c1cc(I)cc(I)c1O)NO` the cytotoxicity call was “active”.
For `C[C@H](CO)N1C[C@H](C)[C@H](CN(C)Cc2ccc(C(=O)O)cc2)OCCCC[C@H](C)Oc2ccc(NC(=O)Nc3ccccc3)cc2C1=O`, the cytotoxicity call was “inactive”.
`O=C(O)C1(c2cccs2)CCCC1` was tested, and the cytotoxicity call was “inactive”.
`C[C@@H]1CN([C@@H](C)CO)C(=O)c2cc(NC(=O)Nc3ccc(C(F)(F)F)cc3)ccc2O[C@@H]1CN(C)S(=O)(=O)c1ccc(Cl)cc1` was tested, and the cytotoxicity call was “active”.
With `COc1ccc2c3c([nH]c2c1)[C@@H](CO)N(C[C@]13CCN(CC1)C(=O)Nc1cccc(c1)F)C(=O)c1ccc(cc1)F` the cytotoxicity call was “inactive”.
In the case of `COc1ccc(NC(=O)Nc2ccc3c(c2)C(=O)N([C@@H](C)CO)C[C@H](C)[C@H](CN(C)Cc2ccc4c(c2)OCO4)OCCCC[C@H](C)O3)cc1`, the cytotoxicity call is reported as “active”.
In the case of `NCc1ccc(S(N)(=O)=O)cc1`, the cytotoxicity call is reported as “inactive”.
For `C[C@@H]1CN([C@H](C)CO)C(=O)c2cc(NS(C)(=O)=O)ccc2O[C@@H](C)CCCCO[C@H]1CN(C)S(=O)(=O)c1cccs1`, the cytotoxicity call was “inactive”.
`O=C(c1cnc2ccccc2c1)C1CC1` was tested, and the cytotoxicity call was “inactive”.
For `C[C@H](CO)N1C[C@H](C)[C@@H](CN(C)Cc2ccc(C(F)(F)F)cc2)OCCCC[C@H](C)Oc2ccc(NC(=O)NC3CCCCC3)cc2C1=O`, the cytotoxicity call was “active”.
With `CC(C)(C)[S@@](=O)N1Cc2cc(C(=O)NCc3ccc4c(c3)OCO4)nc(CCNS(=O)(=O)c3ccccc3)c2[C@H]1CCO` the cytotoxicity call was “inactive”.
With `C[C@@H]1CN([C@@H](C)CO)C(=O)Cc2cc(NC(=O)Nc3ccc(F)cc3)ccc2O[C@@H]1CN(C)Cc1ccc(Cl)c(Cl)c1` the cytotoxicity call was “active”.
For `Cc1ccc(-c2ccc3c(c2)O[C@H](CN(C)C(=O)Nc2ccc(C(F)(F)F)cc2)[C@H](C)CN([C@H](C)CO)S3(=O)=O)cc1`, the cytotoxicity call was “inactive”.
With `COc1cc(CN2CCC(C(=O)N[C@@H](c3ccc(F)cc3)c3ccc4ccccc4n3)CC2)cc(OC)c1` the cytotoxicity call was “inactive”.
With `CCC[C@@H](O)C#Cc1cnc2c(c1)C(=O)N([C@H](C)CO)C[C@H](C)[C@H](CN(C)Cc1ccc3c(c1)OCO3)O2` the cytotoxicity call was “inactive”.
For `C[C@@H]1CN([C@@H](C)CO)C(=O)c2cc(NC(=O)C3CC3)ccc2O[C@@H]1CN(C)S(=O)(=O)c1ccc(F)cc1`, the cytotoxicity call was “inactive”.
`CNC1CCC(c2ccc(Cl)c(Cl)c2)c2ccccc21.Cl` (stereo not drawn) was tested, and the cytotoxicity call was “active”.
In the case of `C[C@H](CO)N1C[C@H](C)[C@@H](CN(C)S(=O)(=O)c2cn(C)cn2)Oc2ccc(NC(=O)Cn3cnnn3)cc2C1=O`, the cytotoxicity call is reported as “inactive”.
For `COc1ccc(S(=O)(=O)N(C)C[C@@H]2OCCCC[C@H](C)Oc3ccc(NC(=O)Nc4ccc(C(F)(F)F)cc4)cc3C(=O)N([C@H](C)CO)C[C@@H]2C)cc1`, the cytotoxicity call was “inactive”.
With `COc1ccc(CN(C)C[C@@H]2Oc3ccc(NC(=O)Nc4ccc(C(F)(F)F)cc4)cc3C(=O)N([C@@H](C)CO)C[C@H]2C)cc1` the cytotoxicity call was “active”.
With `C[C@H]1CN([C@@H](C)CO)S(=O)(=O)c2ccc(-c3cccnc3)cc2O[C@@H]1CN(C)CC1CCOCC1` the cytotoxicity call was “inactive”.
In the case of `COc1ccc(NC(=O)Nc2ccc3c(c2)C(=O)N([C@H](C)CO)C[C@@H](C)[C@H](CN(C)Cc2ccc(Cl)c(Cl)c2)OCCCC[C@H](C)O3)cc1`, the cytotoxicity call is reported as “active”.
In the case of `CC(C)NC(=O)Nc1ccc2c(c1)CC(=O)N([C@@H](C)CO)C[C@@H](C)[C@@H](CN(C)S(=O)(=O)c1ccc(Cl)cc1)O2`, the cytotoxicity call is reported as “inactive”.
